From the supplement of paper PMC10849652
Of roughly 7,900 targets only a part is listed; those with a hit were picked by preference. About 0.6% of all pairs of compound and target were hits. A number with no mark means an inactive call.

Columns and labels:
Assay in all cases: log2 fold change, soluble protein after heating vs DMSO (PISA); higher = thermal stabilisation; K562 cells, 10 uM, 30 min; active = over 0.2 and 3.5 SD of the protein, either way, in both replicates (recomputed)
[1] = compound: CS(=O)(=O)c1ccc(-c2cnc(N)c(C(=O)Nc3ccccc3)n2)cc1
Outline: (§1)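 K562 cells at 2×10^6 cells/mL were exposed to 10 μM compound for 30 min, then aliquots were heated for 3 min across 48°C-58°C, pooled, and extracted in PBS containing 0.5% NP-40 at 4°C. The supernatant after 21,000xg for 90 min was taken as soluble protein and measured by TMTpro 16plex LC-MS/MS with channel sums equalised. Thermal stability is reported relative to control samples, with values from duplicates. Fold changes are given on a log2 scale.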

crizotinib = compound: C[C@@H](Oc1cc(-c2cnn(C3CCNCC3)c2)cnc1N)c1c(Cl)ccc(F)c1Cl [crizotinib]
Outline: as §1

[2] = compound: C[C@@H]1COCCN1C2=NC(=NC(=C2)C3(CC3)S(=O)(=O)C)C4=C5C=CNC5=CC=C4
Outline: as §1

[3] = compound: C[C@H](C1=CC=C(C=C1)C(=O)NC2=C3C=CNC3=NC=C2)N
Outline: as §1

duvelisib = compound: C[C@H](Nc1ncnc2nc[nH]c12)c1cc2cccc(Cl)c2c(=O)n1-c1ccccc1 [duvelisib]
Outline: as §1

gandotinib = compound: Cc1cc(Nc2cc(CN3CCOCC3)c3nc(C)c(Cc4ccc(Cl)cc4F)n3n2)n[nH]1 [gandotinib]
Outline: as §1

tozasertib = compound: Cc1cc(Nc2cc(N3CCN(C)CC3)nc(Sc3ccc(NC(=O)C4CC4)cc3)n2)n[nH]1 [tozasertib]
Outline: as §1

[4] = compound: Cc1cc(SCc2sc(-c3ccc(C(F)(F)F)cc3)nc2C)ccc1OCC(=O)O
Outline: as §1

doramapimod = compound: Cc1ccc(-n2nc(C(C)(C)C)cc2NC(=O)Nc2ccc(OCCN3CCOCC3)c3ccccc23)cc1 [doramapimod]
Outline: as §1

ispinesib = compound: Cc1ccc(C(=O)N(CCCN)[C@@H](c2nc3cc(Cl)ccc3c(=O)n2Cc2ccccc2)C(C)C)cc1 [ispinesib]
Outline: as §1

Sequence of UniProt Q10589 (Q10589 whole entry, looked up): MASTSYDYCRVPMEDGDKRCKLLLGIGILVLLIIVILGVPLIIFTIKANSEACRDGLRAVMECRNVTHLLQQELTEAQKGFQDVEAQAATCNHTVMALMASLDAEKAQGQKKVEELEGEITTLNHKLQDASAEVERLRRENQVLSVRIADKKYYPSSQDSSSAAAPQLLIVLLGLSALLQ
Sequence of UniProt P52895 (P52895 whole entry, looked up): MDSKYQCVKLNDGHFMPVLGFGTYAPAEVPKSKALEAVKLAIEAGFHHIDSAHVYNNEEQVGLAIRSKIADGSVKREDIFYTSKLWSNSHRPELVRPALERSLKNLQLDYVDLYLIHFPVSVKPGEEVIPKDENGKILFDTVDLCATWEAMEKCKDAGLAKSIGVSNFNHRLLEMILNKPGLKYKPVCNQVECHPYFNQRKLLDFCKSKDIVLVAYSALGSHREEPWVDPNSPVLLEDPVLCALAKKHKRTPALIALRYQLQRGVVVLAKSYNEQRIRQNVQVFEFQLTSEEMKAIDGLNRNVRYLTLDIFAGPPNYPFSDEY
Sequence of UniProt Q15904 (Q15904 whole entry, looked up): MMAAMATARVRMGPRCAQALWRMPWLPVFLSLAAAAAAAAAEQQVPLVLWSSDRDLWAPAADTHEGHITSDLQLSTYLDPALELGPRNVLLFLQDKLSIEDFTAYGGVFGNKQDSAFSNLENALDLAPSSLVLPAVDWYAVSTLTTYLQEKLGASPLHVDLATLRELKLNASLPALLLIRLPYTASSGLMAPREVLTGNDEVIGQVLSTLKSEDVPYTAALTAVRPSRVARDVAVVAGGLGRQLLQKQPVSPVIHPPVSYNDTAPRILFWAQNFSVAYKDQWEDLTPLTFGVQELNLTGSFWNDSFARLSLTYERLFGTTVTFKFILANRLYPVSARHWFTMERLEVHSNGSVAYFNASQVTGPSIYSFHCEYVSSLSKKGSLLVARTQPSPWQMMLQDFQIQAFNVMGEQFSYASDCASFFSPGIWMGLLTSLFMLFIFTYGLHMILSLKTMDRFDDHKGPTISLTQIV
Sequence of UniProt P54707 (P54707 whole entry, looked up): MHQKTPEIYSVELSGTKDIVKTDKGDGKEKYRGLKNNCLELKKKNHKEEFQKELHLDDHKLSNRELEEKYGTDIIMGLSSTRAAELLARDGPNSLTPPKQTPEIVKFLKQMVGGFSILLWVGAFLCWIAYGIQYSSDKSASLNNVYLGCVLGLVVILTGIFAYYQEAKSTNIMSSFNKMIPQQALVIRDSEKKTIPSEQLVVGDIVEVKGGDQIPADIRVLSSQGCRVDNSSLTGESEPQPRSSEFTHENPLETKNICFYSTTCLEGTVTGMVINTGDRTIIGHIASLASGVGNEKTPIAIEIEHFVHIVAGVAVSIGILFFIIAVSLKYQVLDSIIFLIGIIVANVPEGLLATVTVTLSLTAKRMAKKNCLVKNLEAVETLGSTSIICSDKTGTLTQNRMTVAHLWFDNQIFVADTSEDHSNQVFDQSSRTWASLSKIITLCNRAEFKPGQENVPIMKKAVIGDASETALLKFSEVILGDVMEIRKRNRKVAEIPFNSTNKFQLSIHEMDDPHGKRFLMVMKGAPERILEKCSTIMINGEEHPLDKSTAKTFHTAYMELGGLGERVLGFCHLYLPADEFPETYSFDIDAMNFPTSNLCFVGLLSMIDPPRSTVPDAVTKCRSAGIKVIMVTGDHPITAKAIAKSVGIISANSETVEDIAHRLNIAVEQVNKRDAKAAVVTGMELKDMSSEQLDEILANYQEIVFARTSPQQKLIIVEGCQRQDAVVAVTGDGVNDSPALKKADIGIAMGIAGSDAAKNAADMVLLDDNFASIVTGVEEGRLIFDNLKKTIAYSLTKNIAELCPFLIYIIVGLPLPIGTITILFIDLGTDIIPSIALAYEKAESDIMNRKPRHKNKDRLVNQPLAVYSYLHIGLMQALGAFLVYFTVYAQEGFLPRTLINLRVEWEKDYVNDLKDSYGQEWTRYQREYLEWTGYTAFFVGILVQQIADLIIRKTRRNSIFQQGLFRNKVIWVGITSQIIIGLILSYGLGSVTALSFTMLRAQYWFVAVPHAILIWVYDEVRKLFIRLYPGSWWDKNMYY
Sequence of UniProt Q8TDN6 (Q8TDN6 whole entry, looked up): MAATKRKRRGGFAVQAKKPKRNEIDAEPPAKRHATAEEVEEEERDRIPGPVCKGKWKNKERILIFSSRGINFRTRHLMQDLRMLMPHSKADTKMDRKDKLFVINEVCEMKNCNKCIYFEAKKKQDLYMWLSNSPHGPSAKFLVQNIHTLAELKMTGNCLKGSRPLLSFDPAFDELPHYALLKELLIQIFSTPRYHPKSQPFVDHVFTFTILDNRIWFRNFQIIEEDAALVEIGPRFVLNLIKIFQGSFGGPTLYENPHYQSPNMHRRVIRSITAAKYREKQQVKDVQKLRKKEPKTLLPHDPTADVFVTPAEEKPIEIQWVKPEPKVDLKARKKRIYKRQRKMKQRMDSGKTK
Sequence of UniProt O15440 (O15440 whole entry, looked up): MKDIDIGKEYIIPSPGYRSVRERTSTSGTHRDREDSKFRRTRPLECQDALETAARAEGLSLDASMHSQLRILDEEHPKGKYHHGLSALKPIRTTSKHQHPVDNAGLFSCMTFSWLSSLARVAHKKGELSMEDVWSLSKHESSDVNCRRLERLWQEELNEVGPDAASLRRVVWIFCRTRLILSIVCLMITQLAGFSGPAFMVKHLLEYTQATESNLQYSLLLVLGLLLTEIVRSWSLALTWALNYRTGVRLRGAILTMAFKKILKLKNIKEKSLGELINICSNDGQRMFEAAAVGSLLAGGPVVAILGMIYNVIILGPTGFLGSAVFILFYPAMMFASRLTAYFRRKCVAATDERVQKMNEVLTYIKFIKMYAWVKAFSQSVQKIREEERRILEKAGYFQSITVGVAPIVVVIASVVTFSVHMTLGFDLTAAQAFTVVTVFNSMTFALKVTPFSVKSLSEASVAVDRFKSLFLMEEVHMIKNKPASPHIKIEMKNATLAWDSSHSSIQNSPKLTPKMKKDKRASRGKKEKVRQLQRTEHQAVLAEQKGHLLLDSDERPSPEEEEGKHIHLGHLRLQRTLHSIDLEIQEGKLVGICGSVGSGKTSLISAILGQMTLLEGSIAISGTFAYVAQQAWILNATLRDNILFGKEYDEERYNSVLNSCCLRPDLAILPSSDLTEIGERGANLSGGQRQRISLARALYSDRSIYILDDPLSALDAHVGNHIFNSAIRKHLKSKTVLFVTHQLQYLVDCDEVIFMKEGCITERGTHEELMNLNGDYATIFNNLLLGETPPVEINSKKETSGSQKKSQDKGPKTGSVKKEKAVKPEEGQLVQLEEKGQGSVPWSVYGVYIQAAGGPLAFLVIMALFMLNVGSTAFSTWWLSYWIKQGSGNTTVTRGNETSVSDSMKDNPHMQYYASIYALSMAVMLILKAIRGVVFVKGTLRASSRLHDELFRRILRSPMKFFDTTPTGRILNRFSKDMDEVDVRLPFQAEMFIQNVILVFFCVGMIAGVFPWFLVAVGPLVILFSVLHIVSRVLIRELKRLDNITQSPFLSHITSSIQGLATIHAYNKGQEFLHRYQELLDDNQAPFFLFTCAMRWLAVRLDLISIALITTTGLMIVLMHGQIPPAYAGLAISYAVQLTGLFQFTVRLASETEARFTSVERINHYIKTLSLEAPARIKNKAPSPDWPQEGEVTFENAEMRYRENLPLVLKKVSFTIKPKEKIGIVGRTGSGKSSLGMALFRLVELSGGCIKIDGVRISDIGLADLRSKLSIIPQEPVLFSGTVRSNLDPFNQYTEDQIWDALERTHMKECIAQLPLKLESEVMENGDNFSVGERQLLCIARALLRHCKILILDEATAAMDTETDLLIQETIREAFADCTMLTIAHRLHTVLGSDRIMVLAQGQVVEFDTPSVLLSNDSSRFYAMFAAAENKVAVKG
Sequence of UniProt Q99798 (Q99798 whole entry, looked up): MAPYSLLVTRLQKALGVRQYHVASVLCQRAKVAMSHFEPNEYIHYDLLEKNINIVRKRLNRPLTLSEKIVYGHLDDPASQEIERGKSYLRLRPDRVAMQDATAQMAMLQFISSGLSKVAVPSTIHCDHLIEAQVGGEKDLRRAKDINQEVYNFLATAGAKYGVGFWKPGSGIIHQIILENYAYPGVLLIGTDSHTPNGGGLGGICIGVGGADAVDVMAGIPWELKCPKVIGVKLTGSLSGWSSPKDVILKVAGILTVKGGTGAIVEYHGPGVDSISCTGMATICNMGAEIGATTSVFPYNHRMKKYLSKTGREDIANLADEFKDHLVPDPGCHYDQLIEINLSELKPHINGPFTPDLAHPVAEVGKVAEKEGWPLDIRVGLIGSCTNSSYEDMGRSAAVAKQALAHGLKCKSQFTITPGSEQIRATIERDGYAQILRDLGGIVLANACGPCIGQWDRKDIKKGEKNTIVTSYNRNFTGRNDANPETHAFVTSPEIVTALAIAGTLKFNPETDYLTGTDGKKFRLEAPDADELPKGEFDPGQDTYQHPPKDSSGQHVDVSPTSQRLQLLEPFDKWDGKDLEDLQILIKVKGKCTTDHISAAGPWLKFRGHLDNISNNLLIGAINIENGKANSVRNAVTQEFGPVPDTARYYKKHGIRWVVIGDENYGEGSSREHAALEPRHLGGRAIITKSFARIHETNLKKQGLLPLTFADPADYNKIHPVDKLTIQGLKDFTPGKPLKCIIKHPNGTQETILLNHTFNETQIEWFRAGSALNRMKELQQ
Sequence of UniProt Q16864 (Q16864 whole entry, looked up): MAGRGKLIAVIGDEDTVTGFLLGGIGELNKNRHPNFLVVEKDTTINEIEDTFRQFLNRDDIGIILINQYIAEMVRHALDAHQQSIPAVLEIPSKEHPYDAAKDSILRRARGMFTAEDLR
Sequence of UniProt P53680 (P53680 whole entry, looked up): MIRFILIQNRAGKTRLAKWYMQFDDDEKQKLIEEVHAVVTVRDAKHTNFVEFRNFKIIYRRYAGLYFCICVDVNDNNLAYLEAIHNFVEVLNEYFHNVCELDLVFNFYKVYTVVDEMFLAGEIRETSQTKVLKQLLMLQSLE
Sequence of UniProt P56211 (P56211 whole entry, looked up): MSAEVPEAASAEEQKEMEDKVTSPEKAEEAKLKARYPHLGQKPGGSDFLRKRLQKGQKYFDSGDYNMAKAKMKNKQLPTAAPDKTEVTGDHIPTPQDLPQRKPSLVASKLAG

Target | log2 fold change [1] | log2 fold change (crizotinib) | log2 fold change [2] | log2 fold change [3] | log2 fold change (duvelisib) | log2 fold change (gandotinib) | log2 fold change (tozasertib) | log2 fold change [4] | log2 fold change (doramapimod) | log2 fold change (ispinesib)
B4GALT1 (UniProt P15291) | -0.007 | -0.479 (active) | -0.031 | -0.124 | 0.035 | 0.161 | 0.014 | 0.049 | 0.071 | -0.066
AFDN isoform 5 (UniProt P55196) | 0.027 | -0.154 | 0.04 | -0.094 | -0.016 | -0.159 | -0.029 | 0.063 | 0.009 | -0.002
BRD8 isoform 2 (UniProt Q9H0E9) | -0.134 | 0.044 | -0.11 | 0.042 | 0.037 | 0.113 | 0.004 | -0.012 | 0.04 | 0.061
ACACB (UniProt O00763) | 0.078 | -0.152 | -0.13 | 0.341 | -0.113 | 0.041 | -0.013 | 0.289 | 0.168 | -0.188
ATP6V1F isoform 2 (UniProt Q16864) | -0.303 | 0.034 | -0.025 | -0.031 | 0.309 | 0.138 | 0.06 | -0.043 | 0.007 | 0.076
BOP1 (UniProt Q14137) | -0.008 | 0.11 | -0.153 | 0.064 | -0.113 | 0.025 | 0.007 | 0.134 | -0.008 | -0.114
ABHD17A isoform 2 (UniProt Q96GS6) | -0.027 | -0.135 | -0.03 | -0.015 | -0.008 | -0.283 | -0.024 | 0.016 | 0.004 | -0.129
AP2S1 (UniProt P53680) | -0.022 | -0.106 | 0.453 | -0.151 | 0.04 | -0.046 | -0.054 | 0.046 | 0.031 | 0.077
ARPP19 (UniProt P56211) | -0.017 | 0.059 | 0.006 | -0.106 | -0.082 | 0.019 | -0.031 | -0.106 | -0.037 | 0.048
ABCC5 (UniProt O15440) | 0.045 | -0.011 | 0.031 | 0.088 | 0.037 | -0.05 | -0.023 | -0.011 | -0.023 | -0.071
BZW2 (UniProt Q9Y6E2) | 0.006 | -0.146 | 0.096 | -0.037 | -0.001 | -0.218 | 0.011 | 0.047 | -0.047 | -0.072
ACP1 (UniProt P24666) | 0.077 | -0.063 | -0.033 | 0.165 | 0.021 | -0.083 | 0.108 | 0.324 | 0.141 | 
AARSD1 isoform 3 (UniProt Q9BTE6) | 0.062 | 0.054 | 0.012 | 0.013 | -0.04 | -0.081 | 0.055 | 0.038 | -0.05 | 0.067
ARFRP1 (UniProt Q13795) | -0.024 | -0.004 | 0.091 | -0.027 | 0.019 | -0.159 | -0.03 | -0.069 | 0.003 | 0.027
BCAP29 isoform 2 (UniProt Q9UHQ4) | -0.015 | -0.028 | 0.061 | -0.005 | -0.006 | 0.037 | -0.019 | -0.079 | -0.024 | -0.245 (active)
ADD3 isoform 2 (UniProt Q9UEY8) | -0.032 | 0.028 | 0.101 | -0.248 | 0.049 | -0.211 | 0.047 | 0.089 | -0.074 | 0.036
ATP6AP1 (UniProt Q15904) | -0.006 | -0.134 | -0.161 | 0.146 | -0.056 | -0.03 | 0.028 | 0.055 | 0.045 | -0.317 (active)
ARFIP1 (UniProt P53367) | 0.833 | -0.309 | 0.026 | -0.061 | 0.161 | -0.223 | -0.065 | 0.014 | 0 | -0.232
ADD2 (UniProt P35612) | 0.021 | -0.005 | 0.022 | -0.052 | 0.017 | -0.042 | -0.057 | -0.029 | 0.016 | 0.088
ATP12A isoform 2 (UniProt P54707) | 0.02 | 0.162 | 0.138 | -0.087 | 0.067 | -0.047 | -0.027 | -0.056 | -0.004 | 0.137
ATIC (UniProt P31939) | 0.108 | 0.092 | 0.101 | -0.083 | 0.023 | 0.066 | 0.018 | -0.015 | -0.029 | 0.096
ACTR1B (UniProt P42025) | 0 | -0.009 | 0.156 | 0.072 | 0.009 | -0.167 | 0.073 | -0.022 | 0 | 0.124
BST2 (UniProt Q10589) | -0.023 | 0.066 | 0.006 | -0.055 | -0.004 | -0.016 | -0.009 | -0.074 | 0.023 | -0.078
ANXA5 (UniProt P08758) | 0.03 | 0.045 | 0.108 | -0.002 | 0.043 | -0.083 | 0.041 | 0.052 | -0.059 | 0.006
AKR1C2 (UniProt P52895) | 0.005 | -0.029 | -0.159 | 0.219 | -0.076 | 0.089 | -0.045 | 0.098 | -0.036 | 0.077
AHCYL1 (UniProt O43865) | 0.097 | 0.018 | 0.038 | 0.02 | -0.005 | 0.02 | 0.007 | -0.036 | -0.045 | -0.015
ACO2 (UniProt Q99798) | 0 | -0.022 | 0.102 | -0.085 | 0.03 | -0.088 | -0.024 | 0.078 | -0.026 | 0.041
ARL6IP4 (UniProt Q66PJ3) | 0.014 | 0.026 | 0.036 | -0.093 | 0.039 | 0.114 | -0.005 | -0.038 | 0.013 | -0.051
BRIX1 (UniProt Q8TDN6) | -0.027 | -0.097 | -0.292 | 0.318 | -0.117 | 0.056 | 0.196 | 0.093 | 0.288 | 0.166
